{"source": "PubChem BioAssay (Tox21)", "note": "Records with an inconclusive call do not appear. Activity calls are given as the source filed them. The call rests on the fitted dose curve; in most records, active means well fitted inhibition curve with a large enough effect in the repeat runs; inconclusive means weak or mixed curves; inactive means flat fitted curve, though single readings scatter. On the % scale 0 is the no-effect control and ±100 the full control effect; potency means the concentration at half of the fitted maximal effect."}
{"molecular_target": "Voltage-gated inwardly rectifying potassium channel KCNH2 (Homo sapiens) (UniProt Q12809)", "sequence (Q12809 whole entry, looked up)": "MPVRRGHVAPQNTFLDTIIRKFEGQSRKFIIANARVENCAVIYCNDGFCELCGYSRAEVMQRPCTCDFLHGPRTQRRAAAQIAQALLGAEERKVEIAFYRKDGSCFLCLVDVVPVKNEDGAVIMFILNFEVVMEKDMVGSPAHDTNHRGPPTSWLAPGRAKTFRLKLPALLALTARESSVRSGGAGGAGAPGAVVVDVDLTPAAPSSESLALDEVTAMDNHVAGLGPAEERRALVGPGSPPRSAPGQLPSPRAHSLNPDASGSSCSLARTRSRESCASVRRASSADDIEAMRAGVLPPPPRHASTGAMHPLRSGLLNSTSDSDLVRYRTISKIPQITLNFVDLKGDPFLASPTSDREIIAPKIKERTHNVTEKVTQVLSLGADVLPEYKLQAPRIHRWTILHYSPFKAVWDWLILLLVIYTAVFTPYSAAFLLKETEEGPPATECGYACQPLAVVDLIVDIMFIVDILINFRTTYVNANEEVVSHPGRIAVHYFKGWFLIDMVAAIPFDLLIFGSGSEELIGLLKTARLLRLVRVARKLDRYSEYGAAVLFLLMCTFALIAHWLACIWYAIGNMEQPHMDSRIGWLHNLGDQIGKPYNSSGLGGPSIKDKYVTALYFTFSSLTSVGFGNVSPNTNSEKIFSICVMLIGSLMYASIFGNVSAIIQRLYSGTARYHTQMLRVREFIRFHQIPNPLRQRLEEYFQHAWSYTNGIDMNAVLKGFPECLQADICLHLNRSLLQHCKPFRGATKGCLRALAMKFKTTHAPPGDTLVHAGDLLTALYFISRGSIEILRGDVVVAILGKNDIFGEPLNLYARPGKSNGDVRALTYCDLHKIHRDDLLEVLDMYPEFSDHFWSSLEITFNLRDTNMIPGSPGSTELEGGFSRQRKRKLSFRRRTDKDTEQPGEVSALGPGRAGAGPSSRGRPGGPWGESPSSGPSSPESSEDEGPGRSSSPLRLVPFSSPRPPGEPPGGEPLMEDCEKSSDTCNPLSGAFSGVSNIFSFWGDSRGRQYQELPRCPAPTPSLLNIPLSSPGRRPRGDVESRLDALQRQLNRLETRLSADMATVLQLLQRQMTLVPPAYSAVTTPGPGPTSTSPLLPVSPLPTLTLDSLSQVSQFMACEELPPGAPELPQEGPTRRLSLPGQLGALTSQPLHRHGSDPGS", "assay": "Human Ether-a-go-go-Related Gene (hERG) channel small molecule antagonists: fluorescence cell-based qHTS assay (AID 1671200); further: nearly all actives have a fitted effect of over 50% in size", "settings": "hERG-U2OS cells, FluxOR thallium flux fluorescence; series mostly up to 76.8 µM; activity change, negative = inhibition: at the top concentration", "excerpt": "National Center for Advancing Translational Sciences [NCATS]\nU.S. Environmental Protection Agency [EPA]\nNational Institutes of Environmental Health Sciences [NIEHS]\nNational Toxicology Program [NTP]\nU.S. Food and Drug Administration [FDA]\nMutations in the hERG channel cause Long QT (LQT) syndrome. LQT syndrome is a cardiac disorder which can cause ventricle arrhythmia and sudden death. Additionally, compounds which block the hERG channel can cause acquired LQT syndrome. Several FDA approved drugs have been removed from the market due to their hERG blocking activity. A cell-based hERG channel inhibition assay can be used to screen chemical compounds that inhibit hERG channel. This assay measures hERG channel activity using thallium ions as surrogate ions to measure potassium into the cells.\nTox21 Assay Protocol Summary:\nhERG-U2OS cells were resuspended in culture medium and dispensed into 1536-well, black wall/clear-bottom plates at 1000cells/well/3uL using a Multidrop Combi dispenser (Thermo Fisher, Waltham, MA). After plates were incubated at 37 C overnight, 3 uL of Loading Buffer provided by FluxOR II Potassium Ion Channel Assay kit (Thermo, Carlsbad, CA) was added to each well. The assay plates were then incubated at room temperature in the dark for 1h. […] After the assay plates were incubated at room temperature for 10 min, 1 uL of Stimulus Buffer provided by FluxOR II Potassium Ion Channel Assay kit was added into each well and fluorescence intensity (480nm excitation/540nm emission) was continuously measured for 2 min at 1 second intervals using a Functional Drug Screening System (FDSS) 7000EX kinetic plate reader (Hamamatsu, Japan)."}
{"smiles": "CCCCO", "activity change, negative = inhibition": "5.23% (inactive)"}
{"smiles": "CN1Cc2cc(C(=O)N3CCC(C4CCNCC4)CC3)ccc2NC(CC(=O)O)C1=O", "note": "(stereo not given)", "activity change, negative = inhibition": "5.97% [at 35.3 µM] (inactive)"}
{"smiles": "CN(C)CCN(Cc1ccsc1)c1ccccn1", "activity change, negative = inhibition": "3.29% [at 35.3 µM] (inactive)"}
{"smiles": "CCCCCCCCCOS(=O)(=O)O", "activity change, negative = inhibition": "-0.357% (inactive)"}
{"smiles": "CC/C=C\\CCOC(=O)CC", "activity change, negative = inhibition": "-1.48% (inactive)"}
{"smiles": "O=C(O)c1ccc(-n2nc(-c3ccccc3O)nc2-c2ccccc2O)cc1", "activity change, negative = inhibition": "4.77% [at 35.3 µM] (inactive)"}
{"smiles": "CN1CCC(=C2c3ccccc3Sc3ccccc32)CC1", "Potency": "12 µM (active)"}
{"smiles": "CCOc1ccc(N)c([N+](=O)[O-])c1", "activity change, negative = inhibition": "4.66% (inactive)"}
{"smiles": "C#CCN(C)CCCOc1ccc(Cl)cc1Cl", "Potency": "8.49 µM (active)"}
{"smiles": "Nc1ncn([C@H]2C[C@H](O)[C@@H](CO)O2)c(=O)n1", "activity change, negative = inhibition": "-0.268% [at 35.3 µM] (inactive)"}
{"smiles": "CN(Cc1ccc(C(C)(C)C)cc1)Cc1cccc2ccccc12", "Potency": "19 µM (active)"}
{"smiles": "CCCCC1=NC2(CCCC2)C(=O)N1Cc1ccc(-c2ccccc2-c2nn[nH]n2)cc1", "activity change, negative = inhibition": "12.4% [at 35.3 µM] (inactive)"}
{"smiles": "CC(C)(CO)[N+](=O)[O-]", "activity change, negative = inhibition": "0.142% (inactive)"}
{"smiles": "C=CCOC(=O)CCC1CCCCC1", "activity change, negative = inhibition": "-10.6% (inactive)"}
{"smiles": "CC(=O)NO", "activity change, negative = inhibition": "-2.62% [at 35.3 µM] (inactive)"}
{"smiles": "COC(=O)c1ccc(I)cc1S(=O)(=O)NC(=O)Nc1nc(C)nc(OC)n1", "activity change, negative = inhibition": "2.72% (inactive)"}
{"smiles": "O=C(O)C1(C(=O)Nc2ccc(Cl)cc2Cl)CC1", "activity change, negative = inhibition": "-12.8% (inactive)"}
{"smiles": "NC(N)=NCCC[C@H](N)C(=O)O", "activity change, negative = inhibition": "5.88% [at 6.97 µM] (inactive)"}
{"smiles": "NS(=O)(=O)c1ccc(N2CCCCS2(=O)=O)cc1", "activity change, negative = inhibition": "-2.43% [at 35.3 µM] (inactive)"}
{"smiles": "C=CC1CC2C=CC1C2", "note": "(stereo not given)", "activity change, negative = inhibition": "-0.425% (inactive)"}
{"smiles": "CCCCCCCCCCCCN1CCCCCC1=O", "activity change, negative = inhibition": "-3.91% (inactive)"}
{"smiles": "CC(CC=O)c1ccccc1", "note": "(stereo not given)", "activity change, negative = inhibition": "-9.71% (inactive)"}
{"smiles": "C=C(C)C(=O)OCCO", "activity change, negative = inhibition": "4.15% (inactive)"}
{"smiles": "Cc1ccc(C(C)OC(=O)C2(C)CCC(C(=O)O)C2(C)C)cc1", "note": "(stereo not given)", "activity change, negative = inhibition": "2.22% [at 35.3 µM] (inactive)"}
{"smiles": "O=C(CS)Nc1ccccc1", "activity change, negative = inhibition": "2.08% [at 35.3 µM] (inactive)"}
{"smiles": "CCOC(=O)C(O)c1ccccc1", "note": "(stereo not given)", "activity change, negative = inhibition": "4.16% [at 35.3 µM] (inactive)"}
{"smiles": "CCN(CC)c1ccc2c(-c3ccccc3C(=O)O)c3ccc(=[N+](CC)CC)cc-3oc2c1", "activity change, negative = inhibition": "-21.3% (inactive)"}
{"smiles": "Cc1oc(-c2ccccc2)nc1CCOc1cccc2c1ccn2CCC(=O)O", "activity change, negative = inhibition": "1.94% (inactive)"}
{"smiles": "COc1ccc2cccc(CCNC(C)=O)c2c1", "activity change, negative = inhibition": "1.17% [at 35.3 µM] (inactive)"}
{"smiles": "CCc1cc(C2=C(C(=O)O)N(c3ccccc3C(F)(F)F)S(=O)(=O)c3ccccc32)cc2c1OCO2", "activity change, negative = inhibition": "-2.3% (inactive)"}
{"smiles": "Brc1c2ccccc2c(Br)c2ccccc12", "activity change, negative = inhibition": "-0.46% [at 6.97 µM] (inactive)"}
{"smiles": "CCCCOC(=O)CCCCCCCC(=O)OCCCC", "activity change, negative = inhibition": "-12.4% (inactive)"}
{"smiles": "CCCCC", "activity change, negative = inhibition": "-5.19% (inactive)"}
{"smiles": "CCCCCCCCCCO[C@@H]1O[C@H](CO)[C@@H](O)[C@H](O)[C@H]1O", "activity change, negative = inhibition": "1.8% (inactive)"}
{"smiles": "CN(C)CCN(Cc1ccc(Cl)cc1)c1ccccn1", "Potency": "2.39 µM (active)"}
{"smiles": "CNCCCCOc1ccccc1Cc1ccccc1", "Potency": "3.38 µM (active)"}
{"smiles": "C1CCCNCCC1", "activity change, negative = inhibition": "-5.95% (inactive)"}
{"smiles": "CC(C)(O)c1ccc(CNC(=O)c2cccnc2Oc2ccc(F)cc2)cc1", "activity change, negative = inhibition": "-4.41% (inactive)"}
{"smiles": "S=C([S-])NCCNC(=S)[S-].[Mn+2]", "activity change, negative = inhibition": "0.642% (inactive)"}
{"smiles": "CC1=CC=C(C(C)C)CC1", "activity change, negative = inhibition": "2.85% (inactive)"}
